SMILES strings stand for the structures. About 1,100 (48%) of roughly 2,300 compounds were called active. The rule behind the calls is not given here. The set was probably picked from earlier hits. The list shows a part of the results. Where a call stands in place of a potency, no number is given. Potency and affinity values are given separately.

What is called inhibition is the drop in the measured response relative to a control, in per cent.

The assay in a line: S. typhi counter-screen signal inhibition – fluorescence, 4 h, counter-screen for PhoP regulon inhibitor project, dose response (AID 2384). Conditions: S. typhi GFP reporter counter-screen; series mostly up to 150 µM. A general note: A counterscreen serves to expose hits that act by an unwanted route or on another target.
Turning to `CCCCCCCCn1ccc(=N)cc1`, the inhibition result is “inactive”. The result for `CCN(CC)CCn1nc(C)nc1-c1ccccc1O` reads “inactive”; that for `CCN1c2ccccc2NC2N=C(OC)C(c3ccccc3)C21` (stereo not drawn), “inactive”; that for `O=C(Nc1ccc(F)cc1)c1ccc2snnc2c1`, “inactive”. `Clc1ccc(CN2CCN(/N=C/c3ccco3)CC2)cc1`: the inhibition result is “inactive”. Then `C=CCn1c(C)cc(C(=O)CSc2n[nH]c(N)n2)c1C`, with “inactive”; and `COc1ccc(NC(=O)N2CCc3ccccc32)cc1`, with “inactive”. The result for `O=C(CCl)NC1CCCc2ccccc21` (stereo not drawn) reads “inactive”; that for `Cc1c(-n2cc(C(=O)c3ccccc3O)cc(C#N)c2=O)c(=O)n(-c2ccccc2)n1C`, “inactive”.

In the case of `Cc1c(NC(=O)OCc2ccccc2)c(=O)n(-c2ccccc2)n1C`, the inhibition entry was “inactive”.

For `Cc1csc2ncc(C(=O)Nc3ccon3)c(=O)n12`, the inhibition entry was “inactive”. Then `O=C(CCn1cccc1)Nc1ccc(OC(F)(F)F)cc1`, with “inactive”. The result for `O=C(O)C1CCCCC1C(=O)NCCc1ccncc1` (stereo not drawn) reads “inactive”; that for `O=C(Nc1ccc(S(=O)(=O)N2CCCC2)cc1)c1cccnc1`, “inactive”; that for `N/C(=N\OC(=O)C(c1ccccc1)c1ccccc1)c1ccncc1`, “inactive”. For `COc1ccc(N(C(=O)c2cccnc2)S(=O)(=O)c2ccc(F)cc2)cc1`, the inhibition entry is “inactive”. `N/C(=N\OC(=O)COc1ccc2ccccc2c1)c1ccccn1`: the inhibition entry was “inactive”. For the molecule `CCOC(=O)C(O)(NC(=O)c1cccnc1)C(F)(F)F` (stereo not drawn), the inhibition entry was “inactive”. Then `O=C(O)c1[nH]c2ccc(Br)cc2c1CCN1C(=O)c2cccc([N+](=O)[O-])c2C1=O`, with “inactive”. The result for `CCOC(=O)C(NC(C)=O)(OCc1ccc(F)cc1)C(F)(F)F` (stereo not drawn) reads “inactive”. `COc1cccc(/C=N/NC(=O)CNC(=O)CCc2ccccc2)c1O`: the inhibition result is “inactive”.

In the case of `COc1ccc(C2CC(=O)N3CN(Cc4ccco4)CSC3=C2C#N)cc1` (stereo not drawn), the inhibition result was “inactive”. As to `C=CCNC(=O)NC(=O)COC(=O)/C(C#N)=C/c1ccc(OC)cc1`, the inhibition entry is “inactive”. `O=C(Nc1cccc(OCC(=O)N2CCOCC2)c1)c1cccc([N+](=O)[O-])c1`: the inhibition entry was “inactive”. The result for `N/C(=N\OC(=O)N1CCOCC1)c1ccccc1` reads “inactive”; that for `CC(C)(C)c1ccc(NC(=O)COc2ccc(-n3ccnc3)cc2)cc1`, “inactive”. The result for `CCC(C)(c1ccc(C(=O)OC)s1)c1ccc(C(=O)OC)s1` reads “inactive”; that for `CCOC(=O)C1CCN(Cc2nc(-c3ccc(OC)c(OC)c3)no2)CC1`, “inactive”. Then `CC1=C([N+](=O)[O-])C(c2ccccc2)C2=C(N1)c1ccccc1C2=O` (stereo not drawn), with “inactive”. On to `CCSC1=NCN(CCCC(=O)O)CN1`, for which the inhibition entry is “inactive”. The result for `Cc1ccc(CNC(=O)CCC(=O)Nc2nnc(C)s2)cc1` reads “inactive”; that for `COc1ccc(CC(=O)Nc2ncc([N+](=O)[O-])s2)cc1OC`, “inactive”; that for `O=C(Nc1ccc(N2CCOCC2)cc1)c1ccc(S(=O)(=O)NCc2ccco2)cc1`, “inactive”.

(Values after PubChem BioAssay AID2384 (Southern Research Specialized Biocontainment Screening …, 2010).)
